HTT-AS promoter – activates huntingtin-antisense promoter activity. 48,000 tested, 0.24% active. HEK293 HTT-AS promoter firefly luciferase reporter, 24 h; response scale: percent change from vehicle, -100% = no light. AID 1508624. Potency, µM (top dose mostly 57.5 µM), usual class: activators; also: nearly all actives have a fitted effect of over 55% in size
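HEK293 cells carrying firefly luciferase reporters were seeded at 2,500 per well in Opti-MEM and cultured for 24 h. They were then treated with compounds at up to 57.5 uM final for 24 h at 37 degrees C before Dual-Glo luminescence readout.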
S16 F2sN tox – S16 Schwann cell cytotoxicity; AID 1508642; S16 Pmp22-F2sN Schwann cells viability, CellTiter-Glo, 24 h; 43,000 tested, 0.48% active; Potency, µM (highest dose often 57.5 µM), most hits filed as cytotoxic; also: nearly all actives have a fitted effect of over 65% in size
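Seed 500-1,000 S16 Pmp22-F2sN cells per well in phenol-red-free DMEM with 10% heat-inactivated FBS; pin-add 23 nL compound; incubate 24 h at 37C; add CellTiter-Glo, wait 15 min protected from light; read luminescence.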
HTT prom inh – inhibits huntingtin promoter activity. HEK293 HTT promoter firefly luciferase reporter, 24 h. Potency, µM (titrated, usually from 57.5 µM), usual class: inhibitors. 48,000 tested, 0.93% active. AID 1508623; also: nearly all actives have a fitted effect of over 50% in size
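Firefly luciferase readout (Dual-Glo, 10 min RT) after 24 h, 37 °C compound exposure (final up to 57.5 uM) of HEK293 reporter cells cultured 24 h beforehand; PTC124 at 50 uM final as control inhibitor; activity scaled vehicle 0%, zero RLU -100%.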
mTORC1 inh – inhibitors of mTORC1 signaling in Tsc2-/- p53-/- MEF cells | Potency, µM (top dose mostly 38.3 µM), actives largely listed as inhibitors | AID 493208 | Tsc2-/- p53-/- MEF, phospho-rpS6 immunofluorescence/PI, 24 h | 44,000 tested, 0.78% active; also: nearly all actives have a fitted effect of over 50% in size
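Readout is phospho-S6 Alexa 488 signal normalized to PI per well, reported as % active cells with thresholds set from rapamycin (7.5 nM) and DMSO controls. Cells: Tsc2-/-, p53-/- MEFs, 24 hrs compound at 37 C; PI cell number serves as viability.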
SKOV3 invasion – blocks SKOV3ip1 adhesion and invasion in omental model; SKOV3ip1-GFP adhesion/invasion on 3D omental model, fluorescence; AID 1963576; 46,000 tested, 0.1% active; Potency, µM (highest dose often 45.8 µM), actives largely listed as inhibitors; also: nearly all actives have a fitted effect of over 65% in size
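A 3D layer of primary human omental fibroblasts, mesothelial cells, fibronectin and collagen I, grown 48 hr, received SKOV3ip1-GFP cells in serum-free medium plus compounds at 0.36-46 umol/L. After 2 hr RT and 16 hr 37 C, fixed adherent GFP cells were counted; normalized to DMSO and tomatine.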
PMP22 txn – modulators of PMP22 gene transcription in S16 Schwann cells; AID 1508649; 43,000 tested, 2% active; S16 Pmp22-F2sN Schwann cells (luciferase reporters placed in the Pmp22 gene), FLuc/NLuc coincidence luminescence, 24 h; Potency, µM (highest dose often 57.5 µM), actives largely listed as inhibitors; active = clear falling dose curves in both reporters; inconclusive = both reporters move, but less clearly or upward; inactive = either reporter flat; the % is the NLuc reporter signal
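qHTS, 1536-well. Cells seeded, compounds added by pin tool, 24 h 37C. Nano-Glo reagent 1 (lysis/FLuc), 10 min RT, read; Stop&Glo, 10 min RT, read NLuc.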
A number is an active result; - = inactive; ? = inconclusive; . = no result given; ! = not active in a repeat. A selection: hits, their analogues and other compounds. The true share with any hit is near 3.6%. Unless noted, calls follow the shape of the dose curve; as a rule, active = well fitted curve in the direction sought with a large enough effect; inconclusive = small, poorly fitted or top-dose-only effect, or another doubt; inactive = no such curve, though single readings can be large; an effect the other way counts as inactive or inconclusive.

SMILES | HTT-AS promoter | S16 F2sN tox | HTT prom inh | mTORC1 inh | SKOV3 invasion | PMP22 txn
COc1ccc(OC)c(CC2C(=O)Nc3ccc(Br)cc32)c1 (centres undefined) | - | - | 20µM | - | - | ?
C[C@H](NC(=O)Cc1cc(F)cc(F)c1)C(=O)N[C@@H]1C(=O)N(C)c2ccccc2-c2ccccc21 | - | . | - | . | - | .
CCCNS(=O)(=O)Nc1ncnc(OCCOc2ncc(Br)cn2)c1-c1ccc(Br)cc1 | - | . | - | . | - | .
COc1cc(NC(=O)CCc2c(C)nc3cc(-c4ccccc4)nn3c2C)cc(OC)c1OC | - | - | 4µM | - | - | ?
CC1CCN(c2nc3ccc(C(=O)NCc4ccccc4Cl)cc3s2)CC1 | - | - | 0.28µM | - | - | -
O=C(NCCCN1CCN(c2cccc(Cl)c2)CC1)c1sc2ncccc2c1-n1cccc1 | - | ? | ? | - | - | ?
O=C(CSc1nnc2[nH]c(=O)cc(-c3ccccc3)n12)Nc1cc(C(F)(F)F)ccc1Cl | 18µM | - | - | - | - | ?
CCOc1ccc(CN2CCN(Cc3ccc4c(c3)c3ccccc3n4CC)CC2)cc1 | - | ? | 32µM | ? | - | ?
COc1ccc(-c2nc3ccccc3s2)cc1NC(C)=O | 1.41µM | - | - | - | - | ?
CCCc1nn2c(=O)cc(COC(=O)c3cccc(NC(=O)CCc4ccccc4)c3)nc2s1 | - | - | - | - | - | -
O=C(CN1C(=O)C2(CCCC2)NC[C@H]1c1cc(F)cc(F)c1)Nc1ccc2c(c1)C[C@@]1(C2)C(=O)Nc2ncccc21 | - | . | - | . | - | .
COc1cc2ncn(-c3cc(OCc4ccccc4S(C)(=O)=O)c(C#N)s3)c2cc1OC | - | . | ? | . | - | .
CCc1ccc(CNC(=O)c2ccc3c(c2)c(C)c(C)n3Cc2ccccc2)cc1 | - | - | - | - | - | -
C[C@]12CC[C@H](O)CC1=CC[C@@H]1[C@H]2CC[C@]2(C)C(c3cccnc3)=CC[C@H]12 | - | . | - | . | - | .
CC1CCN(c2nc3ccc(C(=O)NCc4ccc(Cl)cc4)cc3s2)CC1 | - | - | 0.25µM | - | - | -
Cc1ccc(Cl)cc1Nc1nn2c(=O)c3ccc(C(=O)Nc4ccc(F)cc4)cc3nc2s1 | - | - | - | - | - | -
COc1cccc2cc(-c3nc4ccc(C)cc4[nH]3)c(=O)oc12 | 0.32µM | - | - | - | - | -
CCc1c(C)sc2c1CCN(C(=O)Nc1cc(C)cc(C)c1)C2c1ccccc1 (centres undefined) | - | - | ? | - | - | ?
CC[C@H](C)n1cc(C)c2c(C(=O)NCc3c(C)cc(C)[nH]c3=O)cc(-c3ccc(N4CCNCC4)nc3)cc21 | - | . | - | . | - | .
O=C(Nc1cccc(C(F)(F)F)c1)c1cnn(-c2cccc(F)c2)c1C1CCNCC1 | - | - | - | 18µM | - | -
COc1ccc(-n2nc3c(N4CCCC(C(=O)NCc5ccc(C)cc5)C4)nnc(C)c3c2C)cc1 (centres undefined) | - | ? | - | - | 13µM | ?
c1ccc2[nH]c(-c3cscn3)nc2c1 | 19.3µM! | . | - | . | - | .
CCOC(=O)c1ccc(NC(=O)CC2Nc3cc(C)c(C)cc3NC2=O)cc1 (centres undefined) | - | - | 8.9µM | - | - | ?
Cc1ccccc1OCC(=O)Nc1ccccc1C(=O)OCc1cc(=O)n2c(C)csc2n1 | - | - | 2.24µM | - | - | ?
COc1ccc(Cc2ccc(NC(N)=O)cc2)cc1-c1cccc(Cl)c1 | - | . | - | . | - | .
SMILES | HTT-AS promoter | S16 F2sN tox | HTT prom inh | mTORC1 inh | SKOV3 invasion | PMP22 txn
Cc1nc2cc(-c3cccc(F)c3)nn2c(C)c1CCC(=O)NCCc1ccccc1 | - | - | ? | - | - | -
COc1ccc(CN2CCc3nc(N4CCN(c5ccc(F)cc5)CC4)ncc3C2)c(OC)c1OC | - | 16µM | 1.6µM | - | - | 13µM
COc1nnc(-c2ccc(N3CCCCC3)c(NC(=O)c3ccccc3Cl)c2)c2ccccc12 | - | ? | 11µM | - | - | ?
Cc1ccc(-c2c(C)n3c4c(=O)n(C)c(=O)n(C)c4nc3n2CCO)cc1 | - | ? | 2µM | - | - | 4.8µM
COc1cc(F)c(F)c(Nc2ccc(I)cc2F)c1NS(=O)(=O)C1(C[C@H](O)CO)CC1 | - | . | - | . | - | .
CC1=Nc2cc(C(=O)NC(C)C)ccc2Sc2ccc(C)cc21 | - | - | ? | ? | - | ?
CN1C(=O)c2ccccc2Sc2ccc(NC(=O)N3CCN(c4ccc(F)cc4)CC3)cc21 | - | - | 28.2µM | - | - | ?
COc1ccc(NC(=O)CCc2c(C)nc3cc(-c4cccc(F)c4)nn3c2C)cc1Cl | - | - | 2.2µM | - | - | -
COc1ccc(-c2nc3ccccc3s2)cc1NC(=O)c1ccccc1F | - | - | - | - | - | -
CCCNc1nc2c(c(=O)n(C)c(=O)n2C)n1CC(O)COc1ccccc1 (centres undefined) | - | - | - | - | - | ?
CCc1ccc(C(=O)CC2(O)C(=O)N(CCc3ccccc3)c3ccc(Cl)cc32)cc1 (centres undefined) | - | 20µM | ? | ? | ? | ?
CC(C=CC1=C(C)CCCC1(C)C)=CC=CC(C)=CC(=O)O | - | . | ? | . | - | .
COc1cc(NC(=O)CCS(=O)(=O)c2nc(-c3cccs3)cc(C(F)(F)F)n2)cc(OC)c1OC | - | ? | ? | ? | ? | ?
O=C1CCCC2=C1C(c1[nH]ncc1Cl)N=C(Nc1nc3ccccc3o1)N2 (centres undefined) | - | . | - | . | - | .
Cc1nc2cc(-c3cccc(F)c3)nn2c(C)c1CCC(=O)NC(C)c1ccccc1 (centres undefined) | - | ? | ? | - | - | ?
CC(C)[C@H](O)C(=O)N[C@@H](C)C(=O)N[C@@H]1C(=O)N(C)CCc2ccccc21 | - | . | - | . | - | .
Cc1cc(N2CCN(C)CC2)nc2ccc(NC(=O)c3ccc(C(C)(C)C)cc3)cc12 | - | ? | ? | 5.8µM | ? | ?
Cn1nc(-c2ccc(C(=O)Nc3ccc(OC(F)(F)F)cc3)cc2)c2ccccc2c1=O | - | ? | 10µM | - | ? | ?
COc1ccc(CNC(=O)C2CCN(c3nc4ccc(C)cc4[nH]3)CC2)cc1 | - | - | - | 13.1µM | - | -
Cc1ccc2nc(-c3ccc(Cl)s3)c(Nc3ccc4c(c3)OCCO4)n2c1 | 4.5µM | - | - | - | - | -
CCCCOCc1cc(CN2CCN(c3cccc(Cl)c3)CC2)c(O)c2ncccc12 | - | ? | ? | ? | - | 2.67µM
